The structures appear in SMILES notation.

These results are taken from ChEMBL document CHEMBL1157539, “Thousands of chemical starting points for antimalarial lead identification” (Nature, 2010).

The first assay deals with Plasmodium falciparum. The experiment in a line: GSK_TCMDC: Inhibition of Plasmodium falciparum Dd2 in whole red blood cells, using parasite LDH activity as an index of growth. Test compounds present at 2uM. The class given is functional.
`Cc1ccc(Cc2cnc(CN3CCCCC3)c(O)c2)cc1.Cl` showed an Inhibition of 75%.
Still for that read-out and setting: under `COc1ccccc1N1CCN(C(C(=O)NCc2ccc3c(c2)OCO3)c2ccc(C)cc2)CC1` (centres undefined) stands 81%; under `CC(=O)O.Nc1nc(N)c2cc3ccc(OCc4ccccc4)cc3nc2n1`, 75%; under `Cc1cccc(C(=O)Nc2ccc(N3CCCN(Cc4cccc(O)c4)CC3)cc2)c1.O=C(O)C(F)(F)F`, 44%.
On the same count and under the same terms, to `CC(C)N1CCN(C(=O)c2ccc(CNCCCN3CCN(c4ccccc4C(F)(F)F)CC3)s2)CC1.Cl` belongs 42%.
Still for that read-out and setting: under `CN1CCCN(Cc2cccc(-c3cccc(NS(=O)(=O)c4cccc5cccnc45)c3)c2)CC1.O=C(O)C(F)(F)F` stands 74%; under `Oc1cccc(-c2nc(-c3ccccc3)c(-c3ccc(Oc4ccc(-c5[nH]c(-c6cccc(O)c6)nc5-c5ccccc5)cc4)cc3)[nH]2)c1`, 96%.
In the case of `CCNc1cc(C(=O)N[C@@H](Cc2ccccc2)[C@H](O)CNCc2ccc3c(c2)OCCO3)cc(N2CCCCS2(=O)=O)c1.O=CO`, the Inhibition turned out to be 45%.
The same measure, in the same setting: to `FC(F)(F)c1ccc2c(NN=Cc3cccc(Cl)c3)ccnc2c1` belongs 59%.

The next assay deals with HepG2. The experiment in a line: GSK_TCMDC: Percent inhibition of human HepG2 cell line. Test compounds present at 10uM. The class given is functional.
`CCN(CC)/C(=N/C(=N)NCc1ccc(Cl)cc1Cl)NCCCCCCN/C(=N\C(=N)NCc1ccc(Cl)cc1Cl)N(CC)CC` returned an Inhibition of 16%.
For `COC(=O)Cn1c(C2CCN(CC3CCN(C(=O)/C=C/c4ccc(Cl)c(Cl)c4)CC3)CC2)nc2ccccc21`, the Inhibition was 19%.
On the same count and under the same terms, under `Br.CC1(C)NC(N)=NC(=N)N1OCCOc1cccc(C(F)(F)F)c1` stands 67%.
On the same count and under the same terms, under `O=C(NCCN1CCCC1)N1CCCN(c2ncnc3cc(-c4ccc(Cl)cc4)sc23)CC1.O=C(O)C(F)(F)F` stands 13%; under `Cc1cccc2nc(-c3ccc(-c4ccc(NC(=O)c5cncn5C)cc4)s3)[nH]c12`, 49%.
The compound `COc1cc(F)c2nccc([C@@H](O)CN3CCC(NC(=O)OCc4ccccc4)C(F)C3)c2c1` (some centres undefined) displayed an Inhibition of 44%.
On the same count and under the same terms, to `CCc1cc2c(=O)c(-c3nc(C)cs3)c(N)oc2c(CN2CCCCC2)c1O` belongs 0%.
In the case of `Clc1cc(Nc2ncnc3cc(C#C[C@H]4CCCN4)sc23)cc2nc(Cc3ccccc3)[nH]c12.O=C(O)C(F)(F)F`, the Inhibition worked out at 29%.
The same measure, in the same setting: to `Cl.O=C(Nc1ccc(NC2=NCCN2)cc1)c1ccc(C(=O)Nc2ccc(NC3=NCCN3)cc2)cc1` belongs 15%.
`O=C(Nc1cccc(CN2CCCN(CC3CC3)CC2)c1)c1ccc(Cl)c(Cl)c1.O=C(O)C(F)(F)F` gave an Inhibition of 13%.
`COC(=O)[C@@H](NC(=O)[C@H](Cc1ccc(OC)c(OC)c1)Nc1ccc(C#N)c2ccccc12)c1ccc(O)cc1.O=C(O)C(F)(F)F` registered an Inhibition of 6%.
The same measure, in the same setting: to `CCCc1cc(Cc2cnc(N)nc2N)ccc1OCCCCCC(=O)OCC` belongs 0%; to `CC(C)[C@@H](C(=O)NCc1cccc(C(F)(F)F)c1)N1C(=O)CCC1C(=O)Nc1ccc([N+](=O)[O-])cc1` (some centres undefined), 0%; to `O=C(/C=C/c1ccc(Cl)c(Cl)c1)NCCCCCN1CCC(CCNC(=O)/C=C/c2ccc(Cl)c(Cl)c2)CC1`, 68%.
`O=C(NCc1ccc(Cl)c(Cl)c1)c1ccc(-c2nc3cc(F)c(F)cc3[nH]2)cc1`: the Inhibition is on record as 0%.
Still for that read-out and setting: to `Cc1nc(-c2ccccc2)nc(N2CCN(C(=O)c3ccco3)CC2)c1Cc1ccccc1F` belongs 7%.
`CC1(C)N=C(NC(=O)Nc2ccc([N+](=O)[O-])cc2)N=C(N)N1OCc1cccc2ccccc12` returned an Inhibition of 35%.
The same measure, in the same setting: to `O=C(Nc1ccc(C(F)(F)F)cc1)c1ccc(S(=O)(=O)NC2CCN(CC3CCCCC3)C2)cc1.O=C(O)C(F)(F)F` (centres undefined) belongs 33%.
With `Fc1ccc2[nH]c3c(NCCN4CCCCC4)ncnc3c2c1`, the Inhibition was 24%.
Take `CN(C)CCCNCCS(=O)(=O)c1cccc(Nc2ccc(-c3cccc(N(C)C)c3)cn2)c1`: the Inhibition was found to be 19%.
`COc1ccc(-c2cccc(NC(=O)c3ccc(F)cc3)c2)cc1CNC(C)C.O=C(O)C(F)(F)F` displayed an Inhibition of 32%.
Same read-out and setting: to `COc1ccccc1Cc1nc2ccccc2nc1SCC(=O)Nc1cccc(C(F)(F)F)c1` belongs 8%.
On the same count and under the same terms, to `CCN1CCN(c2cc(C)c3cc(NC(=O)c4cc(OC)cc(OC)c4)ccc3n2)CC1` belongs 0%; to `CC[C@H](C)CNC(=O)c1cccc(-c2cccc(CNCC3CNCCCO3)c2)n1.O=C(O)C(F)(F)F` (some centres undefined), 15%; to `COc1ccc(Nc2nccc(N3CCC(NC(=O)C(C)c4ccc(Cl)cc4)CC3)n2)cc1` (centres undefined), 18%.
Still for that read-out and setting: under `CC(=O)c1sc(Cc2nc3ccccc3s2)nc1C` stands 0%; under `COc1ccc(/C=C/C(=O)NCCCCCN2CCC(c3c[nH]c4ccccc34)CC2)cc1O`, 9%.
In turn, `CCNC(=O)Nc1cccc(-c2ccc(-c3nc4cccc(C)c4[nH]3)s2)c1` displayed an Inhibition of 32%.
Take `Cc1cc(N[C@@H](CC(C)C)C(=O)NCc2cccc(F)c2)nc(NCCc2ccc(F)cc2)n1.O=C(O)C(F)(F)F`: the Inhibition was determined as 0%.
On the same count and under the same terms, to `Oc1c(C(Nc2ccccn2)c2ccc(Cl)cc2Cl)ccc2cccnc12` (centres undefined) belongs 42%.
`CCN(CC)CCOC(=O)c1ccc(NC(=O)c2cn(-c3ccccc3)nc2-c2cccs2)cc1.Cl` had an Inhibition of 25%.
With `Cc1ccc(Cc2cnc(CN3CCCCC3)c(O)c2)cc1.Cl`, the Inhibition is 4%.
Same read-out and setting: to `COc1ccccc1N1CCN(C(C(=O)NCc2ccc3c(c2)OCO3)c2ccc(C)cc2)CC1` (centres undefined) belongs 1%; to `CC(=O)O.Nc1nc(N)c2cc3ccc(OCc4ccccc4)cc3nc2n1`, 78%.
The compound `Cc1cccc(C(=O)Nc2ccc(N3CCCN(Cc4cccc(O)c4)CC3)cc2)c1.O=C(O)C(F)(F)F` registered an Inhibition of 2%.
The compound `CC(C)N1CCN(C(=O)c2ccc(CNCCCN3CCN(c4ccccc4C(F)(F)F)CC3)s2)CC1.Cl` yielded an Inhibition of 32%.
On the same count and under the same terms, under `CN1CCCN(Cc2cccc(-c3cccc(NS(=O)(=O)c4cccc5cccnc45)c3)c2)CC1.O=C(O)C(F)(F)F` stands 21%; under `Oc1cccc(-c2nc(-c3ccccc3)c(-c3ccc(Oc4ccc(-c5[nH]c(-c6cccc(O)c6)nc5-c5ccccc5)cc4)cc3)[nH]2)c1`, 6%.
Same read-out and setting: under `CCNc1cc(C(=O)N[C@@H](Cc2ccccc2)[C@H](O)CNCc2ccc3c(c2)OCCO3)cc(N2CCCCS2(=O)=O)c1.O=CO` stands 0%.
The same measure, in the same setting: under `FC(F)(F)c1ccc2c(NN=Cc3cccc(Cl)c3)ccnc2c1` stands 7%.

In general, Inhibition refers to the change of the read-out against control, counted positive when it falls. A high value points to strong suppression.
